From PubChem
Sampled rows, rich in hits. Any-hit rate of the full collection: about 1.3%.
hERG WT inh: inhibitors of human wildtype KCNH2 potassium channel; activity change, % at 1.84 µM; Q12809; 340,000 tested, 0.37% active; U2OS, BacMam KCNH2, thallium flux FluxOr; active compounds read low;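 active = maximum activity change below -70%; inconclusive = maximum activity change between -70% and -50%; inactive = maximum activity change above -50%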; also: % is scaled to controls: 0 for no effect and ±100 for the full control effect
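U2OS cells transduced with wild-type KCNH2 virus are loaded with FluxOr dye for 45 min, and thallium flux is measured in kinetic reads before and after stimulation buffer. Rate constants are normalized to DMSO controls.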
TRPV1 agonist: activates the human vanilloid receptor TRPV1; activation, % at 8.33 µM; TRPV1-expressing cells, Fluo-8 calcium influx, agonist mode; AID 540275; 320,000 tested, 0.19% active; Q8NER1; in the data active = activation above about 80%; inconclusive = between about 30% and that limit; also: 0% is about no effect
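TRPV1-expressing cells were cultured overnight at 35.5C and loaded with Fluo-8 calcium dye for 40 to 90 min at room temperature. After a 10 s baseline, compound was added and calcium influx was read kinetically for 3 min (ex 480/em 520 nm).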
TRPV1 PAM: enhances activation of the human vanilloid receptor TRPV1. 320,000 tested, 0.02% active. TRPV1-expressing cells, Fluo-8 calcium influx, capsaicin EC20 potentiation. Q8NER1. potentiation, % at 8.33 µM. AID 540277; in the data active = potentiation above about 80%; inconclusive = between about 30% and that limit; also: 0% is about no effect
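Fluo-8 calcium influx in TRPV1-expressing cells, kinetic read (ex 480/em 520 nm). Compound added and read 3 min for agonist activity, followed by capsaicin at EC20 final and 2 min further read for enhancement.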
KCNH2 3.1 inh: KCNH2 3.1 (human) potassium channel inhibition | 340,000 tested, 0.95% active | activity change, % (tested at about 1.8 µM) | U2OS KCNH2 3.1, thallium flux FluxOr; active compounds read low;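 active = maximum activity change below -70%; inconclusive = maximum activity change from -70% to -50%; inactive = maximum activity change above -50%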;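 also: thallium influx rate constant from kinetic fluorescence after stimulation buffer; % is scaled to controls: 0 for no effect and ±100 for the full control effect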
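U2OS cells transduced with KCNH2 3.1 mutant virus (1.77 x 10^8 /mL, 4 h), plated overnight at 37 C, loaded 45 min with FluxOr dye plus Red40 quencher. Thallium flux rate constant from kinetic reads after stimulation buffer, normalised to controls.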
* = called active by the depositor; i = inactive; ? = inconclusive; nt = no result given.

SMILES | hERG WT inh | TRPV1 agonist | TRPV1 PAM | KCNH2 3.1 inh
O=[N+]([O-])c1ccc(/C=C/C2=NN(c3ccccc3)C(c3ccco3)C2)o1 (stereo unspecified) | -44.7 | 13.6 | ? | -72.9*
Cc1ccc(Nc2c([N+](=O)[O-])c(=O)oc3ccccc23)cc1C | 20.1 | 7.5 | 12.7 | -75.3*
Cc1cc(N2CCN(c3nc4ccccc4s3)CC2)n2ncnc2n1 | 21.5 | 5.2 | -1.1 | -71.8*
CCOC(=O)c1ccc(NC(=O)CSc2nnnn2C2CCCCC2)cc1 | 2.9 | 2.3 | -2.2 | 8.0
CCOc1ccc(CNC(=O)CCSCc2ccccc2F)cc1OC | 4.3 | 104.4* | -9.5 | 0.9
O=C(CCc1nnc2ccc(NCc3ccccc3)nn12)NC1CCCC1 | -9.3 | 2.7 | 0.1 | -75.4*
CN1CCCN(C(c2ccccc2)c2ccc(Cl)cc2)CC1 (stereo unspecified) | -21.7 | 3.5 | 6.2 | -98.5*
Cc1ccc(C(C)C)c2c1C(c1ccc3c(c1)OCO3)CC(=O)O2 (stereo unspecified) | -0.2 | nt | nt | 2.6
Cc1ccc2c(CC(=O)Nc3c(C(=O)c4ccc(F)cc4)oc4ccccc34)coc2c1C | nt | 2.4 | -0.1 | nt
COc1ccc(CCNC(=O)CCSCc2ccccc2F)cc1OC | 3.7 | ? | -18.6 | 5.2
COc1ccc(NC(=O)c2oc3ccccc3c2CSC)cn1 | -2.5 | ? | -14.0 | -6.9
COc1ccc(-c2cc(C(=O)Nc3ccc(C(N)=O)cc3)c3ccccc3n2)cc1OC | 2.6 | 1.2 | -2.0 | -0.4
CCCNc1nc(OCC(F)(F)F)nc(OCC(F)(F)F)n1 | 0.6 | 2.1 | -1.6 | -6.3
CCCCCCCNC(=O)C1(CC2CC(c3cccc(Br)c3)=NO2)CCN(C(=O)CCCCCBr)CC1 (stereo unspecified) | -122.7* | 5.5 | 9.6 | -95.9*
CC1C(=O)C(C)C(c2ccc([N+](=O)[O-])cc2)NC1c1ccc([N+](=O)[O-])cc1 (stereo unspecified) | 3.0 | -1.9 | -2.8 | ?
O=C(COc1ccc(/C=N/NS(=O)(=O)c2ccccc2)cc1)N1CCOCC1 | 3.5 | -4.3 | 0.3 | 9.8
O=C(Cc1coc2cc(O)ccc12)NNC(=O)c1cccs1 | -7.3 | nt | nt | -16.8
CSc1ncccc1C(=O)OC(C)C(=O)Nc1cccc(S(=O)(=O)N2CCOCC2)c1 (stereo unspecified) | -315.1* | nt | nt | 4.2
CCOCc1c(C(=O)Nc2ccc(OC)nc2)oc2ccccc12 | 10.2 | 90.4* | 8.8 | 14.2
CCCn1cnnc1CNC(=O)C1CCC(=O)N(CCc2ccc(OC)cc2)C1 (stereo unspecified) | -1.6 | -3.5 | 5.9 | 2.6
CCOn1c(=O)c(-c2ccc(C)cc2)[n+]([O-])c2ccccc21 | 0.7 | 2.5 | 17.2 | -83.7*
Nc1nc(-c2ccc(F)cc2)cs1 | 1.0 | 11.6 | -6.8 | 3.4
Cc1nn(C(=O)N(C)C)c(C)c1CN1C(=O)c2ccccc2C1=O | -29.8 | 0.7 | 1.8 | -25.4
CCOc1ccccc1OCC(=O)OC(C)C(=O)Nc1ncc(Cl)cc1Cl (stereo unspecified) | -11.9 | -2.0 | 17.5 | -8.8
CCn1c2c(c(=N)c3c1CCC3)CCC2 | 0.5 | 0.0 | -6.7 | -88.4*
SMILES | hERG WT inh | TRPV1 agonist | TRPV1 PAM | KCNH2 3.1 inh
Cc1ccc2c(CN3CCN(Cc4ccc5c(c4)OCO5)CC3)cc(=O)oc2c1C | 41.1 | 14.3 | -9.1 | -31.4
Cc1cc(C)n2ncc(C(=O)NCCc3ccccc3)c2n1 | 11.8 | -0.8 | 14.3 | 6.5
Cc1cccc(C)c1NC(=O)CNC(=O)Cc1c[nH]c2ccccc12 | -106.0* | -2.2 | ? | 5.0
Cc1cccnc1CCNCc1c(C(=O)N2C[C@@H](C)O[C@@H](C)C2)nc2ccc(Cl)cn12 | 10.5 | 1.7 | -0.8 | 1.1
C=CCn1c2[n+](c3ccccc3c1=O)CCCCC2 | 12.4 | -2.2 | 13.3 | -113.2*
O=C(CN1CCOCC1)Nc1nc(-c2ccccc2)cs1 | 1.5 | 85.3* | -13.1 | 3.4
CN(C)CCN(Cc1ccco1)S(=O)(=O)c1csc(C(N)=O)c1 | 3.4 | 3.8 | 22.4 | 4.9
COCCNC(=O)C1CCN(S(=O)(=O)N2CCC3(CC2)OCCO3)CC1 | -8.1 | -1.9 | -8.1 | -200.3*
N#CC(CCc1ccccc1[N+](=O)[O-])(CCc1ccccc1[N+](=O)[O-])C(N)=O | ? | nt | nt | -121.0*
Cc1ccc(S(=O)(=O)N2CCCCC2)cc1NC(=O)Cn1ccsc1=N | 11.4 | 3.9 | -13.7 | -11.7
CCS(=O)(=O)c1nc(S(=O)(=O)c2ccc(C)cc2)c(N2CC(C)CC(C)C2)s1 (stereo unspecified) | 15.8 | 21.6 | -7.4 | 10.4
Cc1cc(C)cc(NC(=O)C(=O)NCC2CCCN2S(=O)(=O)c2cccs2)c1 (stereo unspecified) | -9.5 | 16.2 | -8.3 | 15.0
Cc1ccc(C(=O)N/C(=C\c2ccc(Cl)cc2)C(=O)NCCCN2CCOCC2)cc1 | -140.6* | 16.1 | -4.2 | -103.2*
Nc1cc(OC(=O)c2cccs2)nn1S(=O)(=O)c1ccc(F)cc1 | 4.9 | 2.2 | -3.6 | -212.4*
Cc1cccc(NC(=O)C23CCC(C)(C(=O)O2)C3(C)C)c1 (stereo unspecified) | -9.4 | -3.1 | 0.6 | 4.2
O=C(OCc1csc(-c2ccccc2)n1)c1ccc(O)cc1 | -12.1 | 21.9 | 0.3 | -80.1*
Cc1cccc(C)c1NC(=O)Cn1nnnc1N | -3.9 | -0.3 | 5.4 | -90.8*
O=C(Cn1cnc([N+](=O)[O-])c1)Nc1ccccc1C(F)(F)F | -74.5* | -1.0 | -18.0 | 20.3
COc1cccc(OCc2cc(C3Nc4ccccc4C(=O)N3Cc3ccco3)ccc2OC)c1 (stereo unspecified) | 2.9 | 0.9 | -2.2 | -12.1
CC1CC(C)CN(C(=O)c2cc(S(=O)(=O)N3CCCCC3)ccc2Cl)C1 (stereo unspecified) | -7.8 | 104.1* | -13.4 | -9.5
O=S(=O)(c1ccsc1)N1CC=C(c2ccccc2)CC1 | -21.9 | -0.5 | 0.3 | -13.9
CC(=O)Nc1cc(Br)ccc1O | 6.7 | -1.5 | -7.6 | -1.3
Cc1ccc(N/C(N)=N/c2nc(C)cc(N3CCCCC3)n2)c(C)c1 | -13.8 | -0.3 | -2.1 | -96.7*
CCN1C(=O)C(=CC=CN(C)c2ccccc2)SC1=S | -72.2* | nt | nt | -45.7
Cc1cc(N2CCN(C(c3ccccc3)c3ccccc3)CC2)n2ncnc2n1 | 23.4 | ? | -22.6 | 9.6
SMILES | hERG WT inh | TRPV1 agonist | TRPV1 PAM | KCNH2 3.1 inh
O=C(COc1cc2oc(=O)cc(-c3ccccc3)c2cc1Cl)NCc1ccccn1 | -3.6 | 14.2 | -10.5 | 19.8
O=[N+]([O-])c1cc(CN2CCCC2)ccc1Sc1ccc(Cl)cc1 | 25.5 | 3.9 | -1.1 | -92.1*
Cc1cccn2c(=O)c3cc(C(=O)NCC4CCCO4)c(=N)n(C4CCCCC4)c3nc12 (stereo unspecified) | -7.9 | 90.6* | -33.4 | 21.6
O=C(Cc1ccccc1)NNC(=S)Nc1ccccc1 | 10.3 | 1.6 | 4.4 | 12.5
O=C(CSc1ccc(-c2ccc(F)cc2)nn1)NC1CCCCC1 | -0.2 | 3.8 | -0.8 | -19.1
COc1ccc(N(C(=O)c2snc(C(N)=O)c2N)C(CC(C)C)C(=O)NCC2CCCO2)cc1 (stereo unspecified) | -6.2 | 0.4 | -37.2 | -0.3
